# Reference: PubChem BioAssay (NCI)
# This is part of a sample that, as a whole, favours compounds with a hit. Of some 79,000 tested, about 15% had one in any assay. A number with no mark means an inactive call. Rule as the data show it: active = growth inhibition above about 70%; inactive = the rest.
# Experiment: NCI Yeast Anticancer Drug Screen. Data for the mec2-1 strain (AID 157)
# Conditions: S. cerevisiae mec2-1 strain, at 50.0 µM, active compounds read high
# Protocol: Growth inhibition of yeast strains with defined genetic alterations is measured as a screen for potential anti-cancer activity. Selected strains with alterations in DNA damage repair or cell cycle control were exposed to compounds and growth inhibition was measured relative to vehicle treated controls. The strain used in this assay is mec2-1
row,SMILES,growth inhibition [%]
1,Cc1ccc(N2C(=O)c3cccc4c(N)c(S(=O)(=O)O)cc(c34)C2=O)cc1,-18.2
2,O=C(O)c1ccc(OCc2ccccc2)cc1,11.2
3,Oc1ccc2ccccc2c1CN1CCOCC1,5.4
4,CCOc1ccc2c(c1)c(C)cc(C)[n+]2CC,-41
5,Cc1ccc(NC(=S)N2CCOCC2)cc1C,-17.4
6,O=S(Cc1ccccc1)/C(=C/NC(=S)Nc1cc(Cl)ccc1Cl)c1ccccc1 (stereo not given),7.05
7,FC(F)(F)c1cc(NC2=NCCN=C(Nc3cc(C(F)(F)F)cc(C(F)(F)F)c3)SS2)cc(C(F)(F)F)c1,-29.7
8,CC(O)C(F)(F)C(F)(F)C(F)(F)F (stereo not given),-16.6
9,Oc1ccc(CCC2CCNc3ccccc32)cc1 (stereo not given),-1.85
10,C/C(=N\N=C(/C)c1cccc([N+](=O)[O-])c1)c1cccc([N+](=O)[O-])c1,-21
11,CCCCCCCCCCC(=O)CCCCCCCCCC,-12.2
12,CCOC(=O)c1ccc(Nc2sc(C(=O)c3ccc(Br)cc3)c(N)c2C#N)cc1,-23.6
13,CCOP(=O)(NC(c1ccccc1)c1ccccc1)OCC,-15.2
14,OCCc1ccc(Cl)cc1,8.15
15,CC(=O)N(C)N=Nc1ccc(C)cc1,-23.6
16,CC(=O)C[n+]1ccc(C)cc1Sc1ccccc1C,-18.1
17,COc1ccc2c(Cl)cc(NC(=O)Nc3c(C)cccc3C)nc2c1,1.15
18,C/C(=N\Nc1ccc([N+](=O)[O-])cc1[N+](=O)[O-])c1ccc(Br)cc1,-2.2
19,CC(=O)c1cccc(O)c1,-8.85
20,COc1ccc(NNS(=O)(=O)O)cc1,4.7

row,SMILES,growth inhibition [%]
1,Cc1ccc(S(N)(=O)=O)cc1Cl,-20.1
2,CCOC(=O)c1c[nH][nH]c1=O,-8.45
3,O=C1C=Cc2ccccc2/C1=C/c1[nH]c(=O)[nH]c1O,-1.35
4,CC(=O)c1cccs1,-0.05
5,O=C(c1ccccc1)c1ccc(-c2ccc(O)cc2)cc1,23.5
6,O=C(OCC1CCCO1)c1ccc([N+](=O)[O-])cc1 (stereo not given),21.6
7,Cn1c2ccccc2c2nnc(NCCCCO)nc21,18.3
8,O=Cc1ccc(O)c(O)c1,-6.5
9,CC(=O)c1cc(O)ccc1O,-10.1
10,CN(C)c1ncnc2c1cnn2C,-0.6
11,COC(=O)Cc1cc(COC(C)=O)ccc1C,0
12,CCOC(=O)C(CCC#N)(CCC#N)C(=O)OCC,9.8
13,CC(c1ccccc1)N1C(=O)CSC1=S (stereo not given),30.5
14,C=CCOc1ccc(Cl)cc1Cl,-4.4
15,O=[N+]([O-])c1ccc(-c2nc(N(CCO)CCO)c3ccccc3n2)o1,69.8
16,Cc1ccc(O)c(N)c1,-12.5
17,O=C1C=C[C@H](O)[C@@]2(CO)O[C@@H]12,0.85
18,O=C(Nc1c(Cl)cc(Cl)cc1Cl)ON=C1CCCCC1,-19
19,C1CCc2onc(-c3noc4c3CCCCC4)c2CC1,-15.8
20,O=S(Cc1ccccc1)/C(=C/NC(=S)Nc1ccccc1)c1ccccc1 (stereo not given),-25.1
